Measured values taken from PubChem BioAssay.

Test: small-molecule microarray binders of probe aEGFR, primary screen, biochemical, biotinylated probe, 635/667 nm fluorescence (AID 1097);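 also: probe is a biotinylated anti-EGFR antibody binding compounds printed on slides; score combines fluorescence near 667 nm and signal to noise of each spot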
Details: higher = more signal

Row | Structure (SMILES) | composite z-score
1 | CCOC(=O)C1=CCC(c2ccc(C)cc2)N(S(=O)(=O)c2ccc(C)cc2)C1 (stereo not given) | -0.121
2 | CN(C)CCCNC(=O)[C@@]1(c2ccc([N+](=O)[O-])cc2)CC(=O)N(C2CCCCC2)[C@@H]1c1ccc(CO)cc1 | -0.0978
3 | CC(=O)N1Cc2ccccc2C[C@@]2(COC(c3ccc(OCCCO)cc3)=N2)C1=O | 0.119
4 | COCCOC(=O)N1C(=O)[C@@]2(c3cc(C#CC4=CCCCC4)ccc31)[C@H](C(=O)Nc1nc3ccccc3s1)[C@H]1C(=O)O[C@H](c3ccccc3)[C@H](c3ccccc3)N1[C@@H]2c1ccc(OCCO)cc1 | -0.0238
5 | C=CC[C@]1(C(=O)N2CCCCC2)N=C(c2ccc(OCCCO)cc2)O[C@H]1c1ccccc1 | 0.35
6 | O=C1NCC(=O)N2[C@@H]1C[C@@H](C(=O)O)[C@H]2c1cccc(OCCO)c1 | 1.41
7 | O=C1O[C@H](c2ccccc2)[C@H](c2ccccc2)N2[C@H]1[C@@H](C(=O)O)[C@]1(C(=O)Nc3ccc(C#CCCO)cc31)[C@H]2c1ccc(O)cc1 | 0.186
8 | C=CCOC(=O)[C@H]1[C@@H]2C(=O)O[C@@H](c3ccccc3)[C@@H](c3ccccc3)N2[C@@H](c2ccc(OCCOC(=O)[C@@H]3C[C@@H]4C(=O)N[C@@H](CCCCN(C)C)C(=O)N4[C@@H]3c3ccc(O)cc3)cc2)[C@]12C(=O)Nc1ccc(I)cc12 | 0.0752
9 | CC(C)(C)OC(=O)CC[C@]12N=C(c3ccc(OCCCO)cc3)O[C@H]1c1ccccc1N(CCS(=O)(=O)c1ccccc1)C2=O | 0.0288
10 | CN(C)C(=O)[C@@]1(Cc2ccccc2CN=[N+]=[N-])N=C(c2ccc(OCCCO)cc2)O[C@H]1c1ccccc1 | -0.0356
11 | COc1cc2c(cc1OC)CN(C(=O)[C@H]1[C@@H]3C(=O)O[C@@H](c4ccccc4)[C@@H](c4ccccc4)N3[C@@H](c3ccc(O)cc3)[C@]13C(=O)Nc1ccc(C#CC4=CCCCC4)cc13)CC2 | 0.143
12 | CN1C(=O)C2C=CC(C(O)c3cc(C(F)(F)F)cc(C(F)(F)F)c3)N(N3CCCCC3)C2C1=O (stereo not given) | 0.153
13 | COCC(=C=CC[C@H](O)c1ccccc1OCCO)C[C@H](O)c1cc(Cl)cc(Cl)c1O | -0.0703
14 | CCCN1C(=O)[C@]2(CCS(=O)(=O)c3ccccc3)N=C(c3ccc(OCCCO)cc3)O[C@@H]2c2ccccc21 | -0.0509
15 | COc1cc2c(cc1OC)CN(C(=O)[C@H]1[C@@H]3C(=O)O[C@@H](c4ccccc4)[C@@H](c4ccccc4)N3[C@@H](c3ccc(O)cc3)[C@]13C(=O)Nc1ccc(C#CCNC(N)=O)cc13)CC2 | -0.02
16 | CN(C)CCCNC(=O)[C@@]1(C)c2ccccc2C(=O)N(Cc2cc(F)cc(C(F)(F)F)c2)[C@H]1c1ccc(CO)cc1 | -0.237
17 | O=C1C2C=CC(C(O)C3CCCCC3)N(Nc3ccc([N+](=O)[O-])cc3)C2C(=O)N1c1ccccc1 (stereo not given) | -0.226
18 | O=C1OCCC/C=C\[C@H]2OC34C=CCN(c5ccc6ccccc6c5)C(=O)[C@H]3N(CCCCCCO)C(=O)[C@@H]4C12 (stereo not given in full) | -0.0597

Row | Structure (SMILES) | composite z-score
19 | COCCOC(=O)N1C(=O)[C@@]2(c3cc(C#CCNC(N)=O)ccc31)[C@H](C(=O)NC[C@H](O)c1ccccc1)[C@H]1C(=O)O[C@H](c3ccccc3)[C@H](c3ccccc3)N1[C@@H]2c1ccccc1OCCO | -0.118
20 | CC(C)(C)OC(=O)CC[C@@]12N=C(c3ccc(OCCCO)cc3)O[C@@H]1c1ccccc1N(CCS(=O)(=O)c1ccccc1)C2=O | -0.0679
21 | COC(=O)[C@@]1(Cc2ccc(F)cc2)[C@H]2c3cc(C(=O)N4CCCC4)n(Cc4cc(C)n(C)n4)c3C[C@H]2CN1C(=O)c1ccccc1 | 0.209
22 | COC(=O)c1c(CC[C@@H](CO)NC(=O)N2CCC[C@H]2Cn2cc(-c3ccccn3)nn2)oc(C(C)=O)c1C(=O)OC | -0.13
23 | CCOC(=O)[C@H]1CC=C2CC1C(=O)N1CCC[C@@H]1[C@@H]2O[Si](C)(C)C(C)(C)C (stereo not given in full) | -0.265
24 | C=CCC(OC(C)=O)[C@@H]1[C@@H](N(Cc2ccc(-c3ccccc3)cc2)C(=O)Cc2ccc(F)cc2)c2cc(OCCCO)ccc2N1C(=O)c1ccc(-c2ccccc2)cc1 (stereo not given in full) | -0.0372
25 | CCOC(=O)C[C@H]1[C@H](OC(=O)Cc2ccc3c(c2)OCO3)[C@@H](NC(=O)c2ccc(-c3ccccc3)cc2)c2cc(OCCCO)ccc2N1C(=O)c1ccc2ccccc2n1 | -0.0661
26 | COCCCNC(=O)[C@@]1(Cc2ccccc2)N=C(c2ccc(OCCCO)cc2)O[C@H]1c1ccccc1 | 0.265
27 | NC(=O)[C@@H]1[C@H]2C(=O)O[C@H](c3ccccc3)[C@H](c3ccccc3)N2[C@H](c2ccc(O)cc2)[C@@]12C(=O)Nc1ccc(C#CC3(O)CCCCCC3)cc12 | -0.178
28 | COc1cc2c(cc1O)C(C1CC1)N(Cc1cc3c(cc1Br)OCO3)CC2 (stereo not given) | -0.363
29 | CCCCCC1=C2CNC(CCC)(C(=O)OC)C=C2C(C)C1=O (stereo not given) | 0.189
30 | COc1ccc(C(O)C2C=CC3C(=O)NC(=O)C3N2Nc2ccccn2)c2ccccc12 (stereo not given) | -0.107
31 | COC(=O)C(CC#Cc1ccc2c(c1)[C@]1(C(=O)N2)[C@H](C(=O)O)[C@H]2C(=O)O[C@H](c3ccccc3)[C@H](c3ccccc3)N2[C@@H]1c1ccc(O)cc1)C(=O)OC | -0.0514
32 | CC1(C)[C@@H]2CC(C(O)C3C=CC4C(=O)N(c5ccccc5)C(=O)C4N3Nc3ccccc3)=C[C@H]1C2 (stereo not given in full) | -0.0431
33 | COc1ccc([Si](C)(C)[C@H]2[C@H](CCn3cc([C@H](O)c4ccccc4)nn3)O[C@@]3(C(=O)N(Cc4cccc(N5CCOC5=O)c4)c4ccccc43)[C@@H]2C)cc1 | 0.117
34 | COc1cc2c(cc1O)C=[N+](Cc1cccc(OC(F)(F)F)c1)CC2 | -0.171
35 | COC(=O)[C@@]1(Cc2ccc(OC)cc2)[C@H]2c3cc(C(=O)N(C)C)n(CCN4CNCC4=O)c3C[C@H]2CN1C(=O)c1ccccc1 | 0.107
